Reference: PubChem BioAssay
Where “and” joins values, the source holds several entries; their conditions need not be identical. Equal entries are not always repeated. Calls of active or inactive are those of the source.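 How the source made its calls, unless noted: active means thallium flux through the channel raised or lowered by more than 3 SD from vehicle-only wells, actives on both sides; inactive means the rest.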

What was measured:
[1] = Cy5 fluorescence interference with SSB-bound oligo, artefact control for HCV NS3 helicase inhibitor project, biochemical, NIH Clinical Collection, E. coli SSB (AID 743268; call rule not given here)
[2] = system: Hepatitis C virus NS3 helicase; experiment: HCV NS3 helicase inhibitors, primary screen, biochemical, fluorescence polarization, NIH Clinical Collection (AID 743270; call rule not given here); conditions: NS3 helicase binding to Cy5-dT15 DNA, stronger effect = higher value, concentration not given here
[3] = target: Single-stranded DNA-binding protein (Escherichia coli (strain K12)) (UniProt P0AGE0); experiment: E. coli SSB displacement from DNA, counter-screen for HCV NS3 helicase inhibitor project, biochemical, fluorescence polarization, NIH Clinical Collection (AID 743271; in the data active means inhibition above about 28%); conditions: stronger effect = higher value, concentration not given here
[4] = fluorescence interference in NS3h assay format, artefact control for HCV NS3 helicase inhibitor project, biochemical, NIH Clinical Collection (AID 743272; call rule not given here;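 further: HCV NS3 helicase with a Cy5 labelled single stranded DNA probe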); conditions: fluorescence interference counterscreen, stronger effect = lower value
[5] = modulation of C. elegans fzo-1 (AID 1259413; call rule not given here;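 further: fzo-1 mutant C. elegans worms in liquid wells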); conditions: C. elegans fzo-1 modulator screen, mean read-out; stronger effect = higher value
[6] = differential killing of epithelial or mesenchymal cells, primary screen, imaging, PC-3E GFP, TEM4-18 mCherry, co-culture (AID 1345086;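 active means compounds killing one labelled cell type while sparing the other, by normalised counts and ratio limits, not self-fluorescent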;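 on all read-outs here: cells exposed to compound for 72 h before imaging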;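 on red/green cell ratio (normalised): normalised mesenchymal count divided by normalised epithelial count so high means epithelial killing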); conditions: imaging cell counts, at 1 µM; for red/green cell ratio (normalised): actives lie on both sides, counts scaled to control wells, 1 = unselective
[7] = survival rescue of mitochondrial mutant cells in low glucose, primary screen, MELAS cybrids, Rieske KO mouse fibroblasts, CellTiter-Glo (AID 1508586;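 active means mean z-score across replicates of 1.96 or higher in either the MELAS or the Rieske mutant cell line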;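 further: z relative to plate mean and SD of compound and empty wells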)
[8] = ovarian cancer cell viability with rucaparib, profiling panel, oncology-focused library, rucaparib conditional (AID 1508598;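 active means normalized viability below 100% at a tested concentration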); conditions: patient-derived ovarian cancer cells, CellTiter-Glo viability, 144 h, stronger effect = lower value
F380Y = experiment: modulators of BK channel variants, profiling panel, selectivity assay, cell-based, U2OS BacMam, thallium flux, beta subunits (AID 1259406); conditions: at 30 µM;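 further: initial slope of Thallos dye fluorescence rise after thallium is added; log ratio against the mean of 0.3% DMSO vehicle wells on the same plate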
F380Y/beta1 = experiment: as above; conditions: at 30 µM
F380Y/beta2Delta = experiment: as above; conditions: at 30 µM
F380Y/beta4 = experiment: as above; conditions: at 30 µM
[9] = target: Calcium-activated potassium channel subunit alpha-1 (Homo sapiens) + Leucine-rich repeat-containing protein 26 (Homo sapiens) (UniProt Q12791+Q2I0M4); experiment: as above; conditions: F380Y/Slo1WT/gamma1, at 30 µM
Chain of Calcium-activated potassium channel subunit alpha-1 (Homo sapiens) + Leucine-rich repeat-containing protein 26 (Homo sapiens) (Q2I0M4 whole entry, looked up, one chain of several): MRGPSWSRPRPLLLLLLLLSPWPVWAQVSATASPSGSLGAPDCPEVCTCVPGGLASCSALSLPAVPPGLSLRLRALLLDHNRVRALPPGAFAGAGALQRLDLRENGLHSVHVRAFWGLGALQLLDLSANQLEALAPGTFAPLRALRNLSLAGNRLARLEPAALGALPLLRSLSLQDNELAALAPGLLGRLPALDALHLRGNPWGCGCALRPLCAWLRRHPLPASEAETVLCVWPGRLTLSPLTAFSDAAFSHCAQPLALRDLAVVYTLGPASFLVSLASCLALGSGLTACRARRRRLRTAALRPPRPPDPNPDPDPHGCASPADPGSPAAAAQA

R275C = experiment: as above; conditions: at 30 µM
R275C/beta1 = experiment: as above; conditions: at 30 µM
R275C/beta2Delta = experiment: as above; conditions: at 30 µM
R275C/beta4 = experiment: as above; conditions: at 30 µM
R275C/Slo1WT/beta2 = experiment: as above; conditions: at 30 µM
[10] = liver-stage malaria parasite growth inhibition, primary screen, cell-based, HepG2, luciferase luminescence, HepG2 viability (AID 624349; in the data active means parasite load remaining mostly below about 12%, no sharp cut-off; inactive means mostly above about 10%;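 further: 100% = mean of DMSO negative control wells on the same plate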); conditions: P. berghei liver stage in HepG2, luciferase luminescence, concentration not given here; parasite load remaining: stronger effect = lower value; viability: measured here: HepG2 viability without parasites
[11] = sensitizers of A549 cells to miR-34 induction, primary screen, imaging, A549 dox-inducible miR-34, nuclei and caspase counts (AID 1347080;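 active means compounds whose cell count with miR-34 switched on is under 0.7 times the count with it off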); conditions: A549 miR-34 inducible, Hoechst nuclei count, 48 h
[12] = measured here: epithelial PC-3E GFP cell survival
[13] = measured here: mesenchymal TEM4-18 mCherry cell survival
[14] = MELAS cybrid survival, CellTiter-Glo 48 h, stronger effect = higher value
[15] = Rieske KO mouse fibroblast survival, CellTiter-Glo 72 h
[16] = stronger effect = lower value, cell number ratio, induced over uninduced
[17] = measured here: relative caspase fold change +Dox/-Dox
[18] = measured here: total cells with miR-34 induction, stronger effect = lower value
[19] = measured here: total cells without miR-34 induction

O=C(c1ccc(OCCN2CCCCC2)cc1)c1c(-c2ccc(O)cc2)sc2cc(O)ccc12
0.306 and -0.238 and 0.0318: z-score [7, 15]
inactive: fluorescence ratio [1] 1.04 | inhibition [2] -7.73% | inhibition [3] 4.1% | mean signal [5] 205 | red/green cell ratio (normalised) [6] 1.03 | z-score [7, 14] -0.537 and -0.644 and -0.85 | viability ([8]; at 0.000305 µM, OCI-C5x cells, with rucaparib 10 µM, 100% = cells with rucaparib alone) 108% | viability ([8]; at 0.000305 µM, OCI-C5x cells, without rucaparib) 112% | viability ([8]; at 0.000305 µM, OCI-P5x cells, with rucaparib 20 µM, 100% = cells with rucaparib alone) 101% | viability ([8]; at 0.000305 µM, OCI-P5x cells, without rucaparib) 110% | viability ([8]; at 0.00122 µM, OCI-C5x cells, with rucaparib 10 µM, 100% = cells with rucaparib alone) 116% | viability ([8]; at 0.00122 µM, OCI-C5x cells, without rucaparib) 116% | viability ([8]; at 0.00122 µM, OCI-P5x cells, without rucaparib) 103% | viability ([8]; at 0.00488 µM, OCI-C5x cells, with rucaparib 10 µM, 100% = cells with rucaparib alone) 131% | viability ([8]; at 0.00488 µM, OCI-C5x cells, without rucaparib) 107% | viability ([8]; at 0.0195 µM, OCI-C5x cells, with rucaparib 10 µM, 100% = cells with rucaparib alone) 113% | viability ([8]; at 0.0195 µM, OCI-C5x cells, without rucaparib) 110% | viability ([8]; at 0.0781 µM, OCI-C5x cells, with rucaparib 10 µM, 100% = cells with rucaparib alone) 121% | viability ([8]; at 0.0781 µM, OCI-C5x cells, without rucaparib) 107% | viability ([8]; at 0.0781 µM, OCI-P5x cells, with rucaparib 20 µM, 100% = cells with rucaparib alone) 118% | viability ([8]; at 0.0781 µM, OCI-P5x cells, without rucaparib) 125% | viability ([8]; at 0.313 µM, OCI-C5x cells, with rucaparib 10 µM, 100% = cells with rucaparib alone) 114% | viability ([8]; at 0.313 µM, OCI-C5x cells, without rucaparib) 118% | viability ([8]; at 0.313 µM, OCI-P5x cells, with rucaparib 20 µM, 100% = cells with rucaparib alone) 105% | viability ([8]; at 0.313 µM, OCI-P5x cells, without rucaparib) 104% | viability ([8]; at 1.25 µM, OCI-C5x cells, with rucaparib 10 µM, 100% = cells with rucaparib alone) 134% | viability ([8]; at 1.25 µM, OCI-C5x cells, without rucaparib) 117% | viability ([8]; at 1.25 µM, OCI-P5x cells, without rucaparib) 101% | viability ([8]; at 5 µM, OCI-C5x cells, with rucaparib 10 µM, 100% = cells with rucaparib alone) 124% | viability ([8]; at 5 µM, OCI-C5x cells, without rucaparib) 109% | log fold change Tl+ flux (F380Y) 0.0852 | log fold change Tl+ flux (F380Y/beta1) 0.00638 | log fold change Tl+ flux (F380Y/beta2Delta) 0.0463 | log fold change Tl+ flux (F380Y/beta4) 0.0721 | log fold change Tl+ flux [9] -0.00263 | log fold change Tl+ flux (R275C) 0.0285 | log fold change Tl+ flux (R275C/beta1) 0.00107 | log fold change Tl+ flux (R275C/beta2Delta) 0.0378 | log fold change Tl+ flux (R275C/beta4) 0.0617 | log fold change Tl+ flux (R275C/Slo1WT/beta2) -0.0543
active: fluorescence ratio [4] 0.8 | viability ([8]; at 0.00122 µM, OCI-P5x cells, with rucaparib 20 µM, 100% = cells with rucaparib alone) 97.6% | viability ([8]; at 0.00488 µM, OCI-P5x cells, with rucaparib 20 µM, 100% = cells with rucaparib alone) 79.4% | viability ([8]; at 0.00488 µM, OCI-P5x cells, without rucaparib) 94.8% | viability ([8]; at 0.0195 µM, OCI-P5x cells, with rucaparib 20 µM, 100% = cells with rucaparib alone) 90% | viability ([8]; at 0.0195 µM, OCI-P5x cells, without rucaparib) 94.3% | viability ([8]; at 1.25 µM, OCI-P5x cells, with rucaparib 20 µM, 100% = cells with rucaparib alone) 89.1% | viability ([8]; at 5 µM, OCI-P5x cells, with rucaparib 20 µM, 100% = cells with rucaparib alone) 40% | viability ([8]; at 5 µM, OCI-P5x cells, without rucaparib) 63.8%
0.9: normalised cell number [6, 12]
0.93: normalised cell number [6, 13]

CC(C)(S)C(N)C(=O)O (stereo not drawn)
1: normalised cell number [6, 12]
0.358: z-score [7, 15]
11000 and 11700: cell count [11, 18]
95.3% and 72.3% and 93.1%: viability [10]
0.96: normalised cell number [6, 13]
inactive: parasite load remaining [10] 70.2% and 91.2% and 22.9% | fluorescence ratio [1] 1.01 | inhibition [2] -10.4% | inhibition [3] -2.76% | fluorescence ratio [4] 0.98 | mean signal [5] 224 | red/green cell ratio (normalised) [6] 0.95 | fold change [11, 16] 0.987 and 0.932 | z-score [7, 14] 0.615 | log fold change Tl+ flux (F380Y) 0.0383 | log fold change Tl+ flux (F380Y/beta1) -0.0205 | log fold change Tl+ flux (F380Y/beta2Delta) -0.0259 | log fold change Tl+ flux (F380Y/beta4) 0.0204 | log fold change Tl+ flux [9] 0.0127 | log fold change Tl+ flux (R275C) -0.00906 | log fold change Tl+ flux (R275C/beta1) 0.00628 | log fold change Tl+ flux (R275C/beta2Delta) -0.0298 | log fold change Tl+ flux (R275C/beta4) 0.0197 | log fold change Tl+ flux (R275C/Slo1WT/beta2) -0.0192
2.48 and 3.04: fold change [11, 17]
11100 and 12600: cell count [11, 19]

COc1ccc2[nH]c(S(=O)Cc3ncc(C)c(OC)c3C)nc2c1 (stereo not drawn)
9290 and 8180: cell count [11, 18]
78.3%: viability [10]
1.11: normalised cell number [6, 12]
0.92: normalised cell number [6, 13]
inactive: parasite load remaining [10] 75.4% | fluorescence ratio [1] 1.05 | inhibition [2] -1.19% | inhibition [3] -0.1% | fluorescence ratio [4] 1.01 | mean signal [5] 220 | red/green cell ratio (normalised) [6] 0.83 | fold change [11, 16] 1.06 and 1.02 | z-score [7, 14] -0.201 | log fold change Tl+ flux (F380Y) 0.0414 | log fold change Tl+ flux (F380Y/beta1) 0.0445 | log fold change Tl+ flux (F380Y/beta2Delta) -0.007 | log fold change Tl+ flux (F380Y/beta4) 0.0255 | log fold change Tl+ flux [9] 0.0493 | log fold change Tl+ flux (R275C) -0.061 | log fold change Tl+ flux (R275C/beta1) 0.0126 | log fold change Tl+ flux (R275C/beta2Delta) 0.00561 | log fold change Tl+ flux (R275C/beta4) 0.0354 | log fold change Tl+ flux (R275C/Slo1WT/beta2) 0.0116
0.0948: z-score [7, 15]
8760 and 8050: cell count [11, 19]
1.73 and 0.384: fold change [11, 17]

C[C@@H](c1ncncc1F)[C@](O)(Cn1cncn1)c1ccc(F)cc1F
0.93: normalised cell number [6, 12]
75.1%: viability [10]
active: log fold change Tl+ flux [9] 0.106
9140: cell count [11, 18]
2.46: fold change [11, 17]
-0.0394: z-score [7, 15]
9170: cell count [11, 19]
inactive: parasite load remaining [10] 100% | fluorescence ratio [1] 1.03 | inhibition [2] 3.56% | inhibition [3] -6.26% | fluorescence ratio [4] 1.02 | mean signal [5] 264 | red/green cell ratio (normalised) [6] 1.03 | fold change [11, 16] 0.997 | z-score [7, 14] 0.391 | log fold change Tl+ flux (F380Y) 0.0491 | log fold change Tl+ flux (F380Y/beta1) -0.0167 | log fold change Tl+ flux (F380Y/beta2Delta) 0.0265 | log fold change Tl+ flux (F380Y/beta4) 0.000651 | log fold change Tl+ flux (R275C) -0.0159 | log fold change Tl+ flux (R275C/beta1) 0.036 | log fold change Tl+ flux (R275C/beta2Delta) 0.0278 | log fold change Tl+ flux (R275C/beta4) -0.0222 | log fold change Tl+ flux (R275C/Slo1WT/beta2) -0.0193
0.96: normalised cell number [6, 13]

COC(=O)c1c(S(=O)(=O)N2CCOCC2)c(C)n(C)c1C
inactive: log fold change Tl+ flux (F380Y) 0.000226 | log fold change Tl+ flux (F380Y/beta1) 0.0187 | log fold change Tl+ flux (F380Y/beta2Delta) -0.00469 | log fold change Tl+ flux (F380Y/beta4) 0.00738 | log fold change Tl+ flux [9] 0.0534 | log fold change Tl+ flux (R275C) -0.00135 | log fold change Tl+ flux (R275C/beta1) 0.0384 | log fold change Tl+ flux (R275C/beta4) 0.0019 | log fold change Tl+ flux (R275C/Slo1WT/beta2) -0.000777
active: log fold change Tl+ flux (R275C/beta2Delta) 0.108

CC(=O)NC[C@H]1CN(c2ccc(N3CCOCC3)c(F)c2)C(=O)O1
74.1% and 114%: viability [10]
inactive: parasite load remaining [10] 99.9% and 45% | fluorescence ratio [1] 1.07 | inhibition [2] 6.73% | inhibition [3] 2.21% | fluorescence ratio [4] 1.04 | mean signal [5] 269 | fold change [11, 16] 1.08 and 0.926 | z-score [7, 14] -0.794 and 0.174 | log fold change Tl+ flux (F380Y) 0.0386 | log fold change Tl+ flux (F380Y/beta1) 0.0152 | log fold change Tl+ flux (F380Y/beta2Delta) -0.0137 | log fold change Tl+ flux (F380Y/beta4) -0.01 | log fold change Tl+ flux [9] -0.0237 | log fold change Tl+ flux (R275C) -0.0414 | log fold change Tl+ flux (R275C/beta1) 0.0265 | log fold change Tl+ flux (R275C/beta2Delta) 0.023 | log fold change Tl+ flux (R275C/beta4) 0.00539 | log fold change Tl+ flux (R275C/Slo1WT/beta2) 0.0288
9600 and 10500: cell count [11, 19]
10400 and 9730: cell count [11, 18]
-2.51 and -1.01: z-score [7, 15]
1.57 and 0.639: fold change [11, 17]
